Several values for one entry are separate records, joined by “and”; a condition that tells them apart may be missing. Equal entries are not always repeated. Records with an inconclusive call do not appear. Activity calls are given as the source filed them. Calls follow the shape of the dose curve; as a rule, active = well fitted inhibition curve with a large enough effect in the repeat runs; inconclusive = weak or mixed curves; inactive = flat fitted curve, though single readings scatter.
Each molecule was assayed against Luciferin 4-monooxygenase (Photinus pyralis) (UniProt P08659) (assay: qHTS assay to identify small molecule inhibitors of firefly luciferase (AID 1224835; also: nearly all actives have a fitted effect of over 25% in size)). Conditions: purified P. pyralis luciferase, luminescence inhibition; series mostly up to 115 µM; activity change, negative = inhibition: at the top concentration.
Luciferin 4-monooxygenase (Photinus pyralis), sequence (P08659 whole entry, looked up): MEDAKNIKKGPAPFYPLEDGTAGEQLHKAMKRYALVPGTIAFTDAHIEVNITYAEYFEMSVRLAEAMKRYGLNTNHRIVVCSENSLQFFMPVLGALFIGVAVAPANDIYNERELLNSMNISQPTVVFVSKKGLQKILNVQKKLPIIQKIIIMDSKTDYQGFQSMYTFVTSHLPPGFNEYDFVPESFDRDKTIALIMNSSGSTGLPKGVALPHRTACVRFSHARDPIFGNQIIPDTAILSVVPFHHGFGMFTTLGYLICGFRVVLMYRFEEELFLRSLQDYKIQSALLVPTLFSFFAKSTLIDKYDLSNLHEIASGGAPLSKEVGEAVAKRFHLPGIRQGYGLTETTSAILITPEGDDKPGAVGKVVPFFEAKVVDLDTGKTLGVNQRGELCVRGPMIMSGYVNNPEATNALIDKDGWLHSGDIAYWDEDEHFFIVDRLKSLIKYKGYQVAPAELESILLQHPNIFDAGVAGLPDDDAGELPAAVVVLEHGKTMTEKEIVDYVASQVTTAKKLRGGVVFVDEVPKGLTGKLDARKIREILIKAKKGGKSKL
Text: U.S. Tox21 Program National Center for Advancing Translational Sciences [NCATS] NIH Chemical Genomics Center [NCGC] U.S. Environmental Protection Agency [EPA] National Institutes of Environmental Health Sciences [NIEHS] National Toxicology Program [NTP] U.S. Food and Drug Administration [FDA] Tox21 Assay Overview: Firefly (Photinus pyralis) luciferase is one of the most commonly used transcriptional reporters. Firefly luciferase reporter-gene assays are generally considered one of the most sensitive assay types (Wood, 1995; Wood, 1998). However, it was initially observed, in 1991, by Thompson et al., that compounds that resemble the substrates of firefly luciferase (FLuc) can act as competitive inhibitors of the enzyme, and that these compounds, upon interaction with luciferase in the cell, can actually stabilize the protein and increase its half-life. Previous profiling work by other groups to determine the prevalence of compounds that affect FLuc enzymatic activity (PubChem AID 411) identified that ~3% of the MLSMR library (then at ~72K) inhibited FLuc. […] Thus the Tox21 10K library is profiled for activity against FLuc using a biochemical assay of purified FLuc and KM concentrations of FLuc substrates (D-luciferin and ATP).
These assay plates were then treated with 23nL of compound or DMSO using a Kalypsys pin tool, which allows for delivery of a 6-point interplate titration of each compound to the assay plate (quantitative HTS.) 1 uL of firefly luciferase mix (containing 50 mM Tris acetate, pH 7.6, 0.04 uM P. pyralis luciferase, 0.01% Tween, 0.05% BSA and dH2O) was then delivered by FRD to each well. Luciferase activity was then measured using a ViewLux CCD imager.
For `CC1CCCNC1` (stereo not given), the “activity change, negative = inhibition” value was 0.0017% (inactive).
For `CC1(C)COCN1`, the “activity change, negative = inhibition” value was 0.506% (inactive).
For `Cn1cccc1`, the “activity change, negative = inhibition” value was -2.21% (inactive).
`CCC1CCCCC1` was tested, and the “activity change, negative = inhibition” value was 2.57% (inactive).
`O=C1Nc2ccc(Cl)cc2[C@@](C#CC2CC2)(C(F)(F)F)O1` was tested, and the “activity change, negative = inhibition” value was 2.73% [at 52.9 µM] (inactive).
With `CC(C)c1ccccc1N` the “activity change, negative = inhibition” value was -0.509% (inactive).
For `O=C(O)CC(=O)O`, the “activity change, negative = inhibition” value was 0.937% (inactive).
In the case of `C=CC(C)(CCC=C(C)C)OC(=O)/C=C/c1ccccc1` (stereo not given), the “activity change, negative = inhibition” value is reported as -4.13% (inactive).
For `CC(=O)Nc1ccc(O)cc1`, the Potency was “inactive”.
With `O=S(=O)(O)CCCN1CCOCC1` the “activity change, negative = inhibition” value was 1.78% (inactive).
`C=C[C@](C)(O)CC[C@@H]1[C@@]2(C)CCCC(C)(C)[C@@H]2CC[C@@]1(C)O` was tested, and the “activity change, negative = inhibition” value was -0.698% (inactive).
With `CCCCCCCC/C=C\CCCCCCCC(=O)OCCOC(=O)CCCCCCC/C=C\CCCCCCCC` the “activity change, negative = inhibition” value was 1.25% (inactive).
In the case of `O=C(O)CCCCCCC(=O)O`, the “activity change, negative = inhibition” value is reported as 4.22% (inactive).
In the case of `CCN=c1cc2oc3cc(NCC)c(C)cc3c(-c3ccccc3C(=O)OCC)c-2cc1C`, the Potency is reported as “inactive”.
With `Cc1cccc(C)n1` the “activity change, negative = inhibition” value was 5.32% (inactive).
`O=C[C@H](O)[C@H](O)[C@H](O)CO` was tested, and the “activity change, negative = inhibition” value was 1.51% (inactive).
For `O=c1cccc[nH]1`, the “activity change, negative = inhibition” value was 3.36% (inactive).
With `CNC(=O)c1cc(Oc2ccc(NC(=O)Nc3ccc(Cl)c(C(F)(F)F)c3)cc2)ccn1` the “activity change, negative = inhibition” value was -2.05% [at 52.9 µM] (inactive).
With `c1ccc(Nc2cccc3ccccc23)cc1` the Potency was 40.5 µM (active) and 35.6 µM (active).
For `C=C(c1ccc(C(=O)O)cc1)c1cc2c(cc1C)C(C)(C)CCC2(C)C`, the Potency was “inactive”.
With `CC(C)CCOCCC(C)C` the “activity change, negative = inhibition” value was -1.68% (inactive).
In the case of `O=CC1CC1`, the “activity change, negative = inhibition” value is reported as -0.747% (inactive).
In the case of `COc1cc(C(C)C)c2c(c1)S(=O)(=O)N(COc1cc(=O)n3cccc(OCCN4CCCCC4)c3n1)C2=O`, the activity change, negative = inhibition is reported as -3.11% [at 23.6 µM] (inactive).
In the case of `CNC(=S)NN`, the “activity change, negative = inhibition” value is reported as -6.38% (inactive).
With `COc1cc(C(=O)NS(=O)(=O)c2ccccc2C)ccc1Cc1cn(C)c2ccc(NC(=O)OC3CCCC3)cc12` the Potency was 27.5 µM (active).
`Brc1ccccn1` was tested, and the “activity change, negative = inhibition” value was 0.0202% (inactive).
`COc1ccc2sc(C(=O)Nc3nnn[nH]3)c(OC(C)C)c2c1` was tested, and the “activity change, negative = inhibition” value was 0.146% (inactive).
For `CCCN(CCc1cccs1)[C@H]1CCc2c(O)cccc2C1`, the “activity change, negative = inhibition” value was -3.22% [at 52.9 µM] (inactive).
For `CC(C)c1cccc(C(C)C)c1N1C(=O)c2ccc(O)cc2C1=O`, the “activity change, negative = inhibition” value was 9.86% (inactive).
`CCCC(C)CCC(C)=O` (stereo not given) was tested, and the “activity change, negative = inhibition” value was 6.9% (inactive).
`Cc1ccc(O)cn1` was tested, and the “activity change, negative = inhibition” value was -1.63% (inactive).
For `CCOC(OCC)C(=O)c1ccccc1`, the “activity change, negative = inhibition” value was -0.232% (inactive).
For `C=C(C)CCCC`, the “activity change, negative = inhibition” value was 2.96% (inactive).
`OCCCCl` was tested, and the “activity change, negative = inhibition” value was 1.44% (inactive).
`CCCCOC(=O)C(C)CC` (stereo not given) was tested, and the “activity change, negative = inhibition” value was 4.37% (inactive).
`CCC(=O)OCCc1ccccc1` was tested, and the “activity change, negative = inhibition” value was -0.545% (inactive).
With `CCOC(=O)CN` the “activity change, negative = inhibition” value was 4.37% (inactive).
`c1ccc2c(c1)CCC2` was tested, and the “activity change, negative = inhibition” value was 0.443% (inactive).
For `CCN(CC)c1ccc(N)cc1`, the Potency was 41 µM (active).
In the case of `CS(C)(=O)=O`, the “activity change, negative = inhibition” value is reported as 0.651% (inactive).
% is scaled to controls: 0 for no effect and ±100 for the full control effect; potency is read from the fitted curve at half-maximal effect.
